PubChem BioAssay AID1159580 (chemical genetic matrix, 2015)
“And” between values parts separate entries of the source, which are not always exact repeats. Equal entries are not always repeated. Among all 5,500 compounds or so, about 2,000 (36%) were called active. About 18% were inconclusive and are not listed. Rule as the data show it: active = normalized growth mostly below about 0.91 (no sharp cut-off); inconclusive = no clear call, values can overlap the other calls; inactive = mostly above about 0.92. This is one part of the list.

Assay: chemical genetic growth profiling, strain panel (AID 1159580);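 also: tested at 20 µM; growth read once vehicle control cultures reached saturation at 30 °C; 1 = growth at the plate median or of vehicle wells; lower values mean less growth of the strain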
Conditions: S. cerevisiae deletion strains, growth OD

Measured: normalized growth

COc1cccc(O)c1O
inactive: locus YBR021W, strain FUR4, stronger effect = lower value 1.02 | locus YBR229C, strain ROT2, stronger effect = lower value 1.04 | locus YCL029C, strain bik1, stronger effect = lower value 1 | locus YDL035C, strain GPR1, stronger effect = lower value 1.03 | locus YDL074C, strain BRE1, stronger effect = lower value 1.01 | locus YDL101C, strain DUN1, stronger effect = lower value 1.01 | locus YDL134C, strain PPH21, stronger effect = lower value 1.08 | locus YDL185W, strain tfp1, stronger effect = lower value 1.01 | locus YDL192W, strain arf1, stronger effect = lower value 1 | locus YDR101C, strain arx1, stronger effect = lower value 1.01 | locus YDR150W, strain NUM1, stronger effect = lower value 1.04 | locus YDR162C, strain NBP2, stronger effect = lower value 1.07 | locus YDR318W, strain mcm21, stronger effect = lower value 1 | locus YDR388W, stronger effect = lower value 1.01 | locus YDR502C, strain sam2, stronger effect = lower value 1.01 | locus YEL061C, strain CIN8, stronger effect = lower value 1.02 | locus YER110C, stronger effect = lower value 0.996 | locus YER155C, strain BEM2, stronger effect = lower value 1.04 | locus YER167W, strain BCK2, stronger effect = lower value 1.05 | locus YGL078C, strain dbp3, stronger effect = lower value 1.01 | locus YGL086W, strain mad1, stronger effect = lower value 0.999 | locus YGL248W, strain PDE1, stronger effect = lower value 1.03 | locus YGR078C, strain PAC10, stronger effect = lower value 1.05 | locus YGR135W, strain pre9, stronger effect = lower value 0.976 | locus YGR252W, strain gcn5, stronger effect = lower value 0.936 | locus YHR030C, strain SLT2, stronger effect = lower value 1.03 and 0.988 | locus YHR079C, strain IRE1 (second series), stronger effect = lower value 1.02 | locus YHR079C, strain IRE1, stronger effect = lower value 0.999 | locus YHR094C, strain hxt1, stronger effect = lower value 1 | locus YHR129C, strain ARP1, stronger effect = lower value 1.02 | locus YHR200W, strain rpn10, stronger effect = lower value 1 | locus YIL066C, strain RNR3, stronger effect = lower value 1.06 | locus YIL073C, strain SPO22, stronger effect = lower value 1.03 | locus YIL125W, strain kgd1, stronger effect = lower value 1 | locus YIR030C, strain dcg1, stronger effect = lower value 1.04 | locus YJL095W, strain BCK1, stronger effect = lower value 1.02 and 0.997 | locus YJL134W, strain LCB3, stronger effect = lower value 1.03 | locus YJL168C, strain set2, stronger effect = lower value 1 | locus YJL187C, strain SWE1 (second series), stronger effect = lower value 0.976 | locus YJR043C, strain POL32, stronger effect = lower value 1.04 | locus YJR066W, strain TOR1, stronger effect = lower value 0.925 | locus YKL009W, strain mrt4, stronger effect = lower value 1.01 | locus YKL068W, stronger effect = lower value 1.01 | locus YKL085W, strain MDH1 (second series), stronger effect = lower value 1.02 | locus YKL085W, strain MDH1, stronger effect = lower value 1.02 | locus YKR001C, strain vps1, stronger effect = lower value 1.02 | locus YLR039C, strain RIC1, stronger effect = lower value 1.17 | locus YLR058C, strain SHM2, stronger effect = lower value 0.995 | locus YLR102C, strain apc9, stronger effect = lower value 0.995 | locus YLR113W, strain HOG1, stronger effect = lower value 0.989 | locus YLR262C, strain YPT6, stronger effect = lower value 1.15 | locus YLR268W, strain sec22, stronger effect = lower value 0.989 | locus YLR330W, strain CHS5, stronger effect = lower value 1.03 | locus YLR342W, strain FKS1 (second series), stronger effect = lower value 1.01 | locus YLR371W, strain rom2, stronger effect = lower value 1 | locus YLR418C, strain cdc73, stronger effect = lower value 1.01 | locus YML016C, strain PPZ1, stronger effect = lower value 1.03 | locus YML032C, strain rad52, stronger effect = lower value 1.01 | locus YML124C, strain tub3, stronger effect = lower value 1.01 | locus YMR078C, strain ctf18, stronger effect = lower value 0.99 | locus YMR223W, strain ubp8, stronger effect = lower value 0.997 | locus YMR307W, strain GAS1, stronger effect = lower value 1.09 | locus YNL067W, strain RPL9B, stronger effect = lower value 1.05 | locus YNL183C, strain NPR1, stronger effect = lower value 0.926 | locus YNL233W, strain BNI4, stronger effect = lower value 1.05 | locus YNL250W, strain rad50, stronger effect = lower value 0.996 | locus YNL271C, strain bni1, stronger effect = lower value 0.994 | locus YNL298W, strain CLA4, stronger effect = lower value 0.99 | locus YNL307C, strain MCK1, stronger effect = lower value 1.01 | locus YNR052C, strain pop2, stronger effect = lower value 1.01 | locus YOL006C, strain TOP1, stronger effect = lower value 1.27 | locus YOL012C, strain htz1 0.899 | locus YOL147C, strain pex11, stronger effect = lower value 1 | locus YOR061W, strain CKA2, stronger effect = lower value 1.02 | locus YOR069W, strain VPS5, stronger effect = lower value 1.02 | locus YOR136W, strain idh2, stronger effect = lower value 0.994 | locus YOR144C, strain elg1, stronger effect = lower value 1.01 | locus YOR184W, strain ser1, stronger effect = lower value 1.02 | locus YOR231W, strain MKK1, stronger effect = lower value 1.01 | locus YOR316C, strain cot1, stronger effect = lower value 0.995 | locus YPL256C, strain CLN2, stronger effect = lower value 0.994 | locus YPR119W, strain clb2, stronger effect = lower value 1.02 | locus YPR141C, strain kar3, stronger effect = lower value 1.01 | locus YPR163C, strain tif3, stronger effect = lower value 0.978 | locus YPR167C, strain met16, stronger effect = lower value 1.02 | strain wtn01, stronger effect = lower value 0.997
